MazF activator – activators of E. coli MazEF toxin-antitoxin RNase, primary screen, biochemical, fluorescence, uHTS; Endoribonuclease toxin MazF (Escherichia coli (strain K12)), P0AE70; FAM/BHQ RNA-DNA oligo cleavage fluorescence, 5 h; activation, % at 20 µM; hit rate 0.32% among 350,000; in the data active means activation above about 50%
BH1578 lux ind – inducers of Vibrio cholerae quorum light production without autoinducers, primary screen, BH1578 luxS cqsA deficient, single point; V. cholerae BH1578 lux reporter, luminescence, 6 h; activation, % at 18.7 µM; hit rate 0.16% among 350,000; AID 588436, 2011; in the data active means activation mostly above about 9.7%, no sharp cut-off; inconclusive means no clear call, values can overlap the other calls; inactive means mostly below about 3.7%
BoNT-A LC inh2 – BoNT/A light chain protease inhibitors, primary screen, biochemical, flow cytometry, MLPCN library; Botulinum neurotoxin type A light chain protease (Clostridium botulinum A str. ATCC 3502); multiplex microsphere protease substrate cleavage; inhibition, % at 10 µM; hit rate 0.17% among 360,000
Autofluor counter – compound fluorescence in toxin protease inhibitor counterscreen. compound autofluorescence counterscreen, microsphere flow cytometry; active compounds read high. fluorescence intensity (test concentration not listed). hit rate 3.1% among 360,000; in the data active means fluorescence intensity above about 16000; inconclusive means no clear call, values can overlap the other calls
Anthrax LF inh2 – Bacillus anthracis LF protease inhibitors, primary screen, biochemical, multiplex microsphere, MLPCN library; Lethal factor (Bacillus anthracis), P15917; hit rate 0.12% among 360,000; AID 588501, 2011; multiplex microsphere protease cleavage assay; inhibition, % at 10 µM
Target sequence (P15917 whole entry, looked up): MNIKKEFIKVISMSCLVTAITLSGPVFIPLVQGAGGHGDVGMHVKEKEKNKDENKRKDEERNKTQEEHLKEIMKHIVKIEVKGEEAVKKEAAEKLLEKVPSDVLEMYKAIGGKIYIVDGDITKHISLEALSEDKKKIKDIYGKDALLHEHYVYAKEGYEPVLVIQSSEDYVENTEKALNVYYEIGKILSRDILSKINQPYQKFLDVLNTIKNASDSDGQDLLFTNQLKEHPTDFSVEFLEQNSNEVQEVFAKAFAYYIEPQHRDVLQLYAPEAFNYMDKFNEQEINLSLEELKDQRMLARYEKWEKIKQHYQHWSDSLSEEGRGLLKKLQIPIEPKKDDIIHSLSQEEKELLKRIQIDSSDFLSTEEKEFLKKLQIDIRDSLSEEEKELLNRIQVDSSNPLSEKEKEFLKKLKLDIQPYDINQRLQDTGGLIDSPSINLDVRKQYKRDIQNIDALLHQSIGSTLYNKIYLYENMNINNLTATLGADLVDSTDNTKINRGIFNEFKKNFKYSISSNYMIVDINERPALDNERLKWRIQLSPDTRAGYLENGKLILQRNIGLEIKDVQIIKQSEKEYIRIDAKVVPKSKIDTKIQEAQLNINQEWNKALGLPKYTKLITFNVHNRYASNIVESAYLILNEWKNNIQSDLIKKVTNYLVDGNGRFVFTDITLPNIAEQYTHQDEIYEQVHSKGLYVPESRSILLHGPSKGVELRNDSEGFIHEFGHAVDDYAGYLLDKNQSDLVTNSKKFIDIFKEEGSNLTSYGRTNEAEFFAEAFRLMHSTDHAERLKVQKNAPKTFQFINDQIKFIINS
BoNT-F LC inh – BoNT/F light chain protease inhibitors, primary screen, biochemical, flow cytometry, MLPCN library | Botulinum neurotoxin type F light chain protease (Clostridium botulinum) | Multiplex microsphere protease cleavage assay | inhibition, % at 10 µM | hit rate 0.22% among 360,000 | AID 588497, 2011; in the data active means inhibition above about 35%, passing the limit was not always enough; inconclusive means no clear call, values can overlap the other calls
Of the large screens only hits and unclear results are named; the others gave an inactive call. Most compounds without a hit are left out; they make up all but 3.9% or so of the library. Unless noted, no stated cut-off is given here; in the data, active means inhibition above about 30%; inconclusive means no clear call, values can overlap the other calls; inactive means below that.

CCOC(=O)Cn1c(=O)oc2cc(S(=O)(=O)NCCc3ccc(OCC)c(OCC)c3)ccc21	BoNT-A LC inh2 inconclusive, Autofluor counter 22861
Cc1ccc(S(=O)(=O)NC2(C(=O)O)CCCC2)cc1	none (no result: BH1578 lux ind)
Cc1ccc([N+](=O)[O-])c(OCCN2CCC(Cc3ccccc3)CC2)c1	none
O=C(Nc1c(-c2ccccc2)nc2ccccn12)c1ccccc1	none
CCCCCCN1CCN(C2CN(Cc3cn(Cc4ccc(C)cc4)nn3)S(=O)(=O)C2)CC1 (centres undefined)	none (no result: MazF activator, BH1578 lux ind)
CC(NC(=O)/C=C/c1ccc(Br)cc1)c1ccccc1 (centres undefined)	none
CC(=O)Nc1cccc(OCC(=O)NS(=O)(=O)c2ccc(C)cc2)c1	Autofluor counter 23647
Cc1cc2c(n1-c1ccc(C(N)=O)cc1)CC(C)(C)CC2=O	BoNT-A LC inh2 inconclusive, Autofluor counter 22230
O=C(Nc1ccc2c(c1)nc1n2CCSC1)c1ccccc1	Autofluor counter 21018
C=CCn1c(SCC(N)=O)nnc1-c1cc(Br)ccc1O	BoNT-A LC inh2 inconclusive, Autofluor counter 21322
COc1cccc(C(=O)N(CN2CCCC2=O)c2cc(C)on2)c1	BoNT-A LC inh2 inconclusive, Autofluor counter 22265
COC(=O)c1nnn(-c2ccccc2)c1N	none (no result: BH1578 lux ind)
COC(=O)c1ccc(OC)c(CN2CCCN(Cc3ccc(F)cc3)S2(=O)=O)c1	none
Cn1c(SCC(=O)N2CCN(c3ccccc3)CC2)nnc1-c1ccco1	Autofluor counter 20444
O=C(CN(CCc1ccccc1)C(=O)CN1C(=O)COc2ccccc21)NCc1ccco1	Autofluor counter 23028
CCc1nc(SCC(=O)c2ccc(Cl)s2)c2oc3ccccc3c2n1	Autofluor counter 16776
Cn1c2c(c(=O)n(C)c1=O)NC1(N2)C(=O)Nc2ccccc21 (centres undefined)	BoNT-F LC inh inconclusive
CCC(=O)N(Cc1cc2ccccc2[nH]c1=O)c1ccccc1OC	none
O=C(Nc1ccc2c(c1)OCO2)N1CCN(c2ncccn2)CC1	Autofluor counter 22918
COc1ccc(C)cc1NC(=O)CC(O)(C(F)(F)F)C(F)(F)F	Autofluor counter inconclusive (no result: BH1578 lux ind)
C=CCn1c(SCc2ccc(C#N)cc2)nnc1-c1ccccc1	Autofluor counter 22580
CCCOc1ccc(C(=O)N2CCCC2)cc1OC	BoNT-A LC inh2 inconclusive, Autofluor counter 19871
CCOC(=O)C1(Cc2ccccc2)C(=O)N(CCCN(C)C)c2ccccc21 (centres undefined)	none
COc1ccc(C)cc1Nc1n[n+](-c2ccccc2)c(-c2ccc(NC(C)=O)cc2)s1	none
Cn1c(SCC(=O)N/N=C/C=C\c2ccco2)nc2ccccc21	Autofluor counter 22987
Cc1cc(OCC(=O)N(Cc2ccccc2)C2CCS(=O)(=O)C2)ccc1Cl (centres undefined)	none
Cn1c(O)c(C=NC2CCN(Cc3ccccc3)CC2)c(=O)[nH]c1=O	BoNT-A LC inh2 inconclusive, BoNT-F LC inh inconclusive
COCCn1c(SCC(=O)N(C(C)C)C(C)C)nnc1-c1cc2ccccc2cc1O	BoNT-A LC inh2 inconclusive, Autofluor counter 23496
Cc1onc(-c2ccccc2)c1C(=O)N1CCCSC1=Nc1ccccc1	none
COC(=O)[C@H]1C[C@@]2(O)CN(S(=O)(=O)c3ccc(C)cc3)C[C@@]2(OC(=O)NC2CC2)C[C@H]1C(=O)OC	none
O=C1CCCC/C1=C\Nc1ccccc1C(=O)O	Autofluor counter 19879
C[C@H]1COc2cc(N3CCC[C@H]3CO)ccc2S(=O)(=O)N1	none (no result: MazF activator, BH1578 lux ind)
O=C(CNS(=O)(=O)c1ccc(F)cc1)Nc1ccc(C(F)(F)F)cc1	Autofluor counter 16544
Cn1c(=O)c2c(nc(SCC(=O)NC34CC5CC(CC(C5)C3)C4)n2C)n(C)c1=O	Autofluor counter 23851
COc1cc(-c2nnc3sc(-c4ccco4)nn23)cc(OC)c1OC	BoNT-A LC inh2 inconclusive, Autofluor counter 23532
Cc1[nH]n(-c2ccccc2)c(=O)c1C=Nc1ccc2[nH]c(=O)[nH]c2c1	MazF activator 90
CC1CCN(S(=O)(=O)c2nnc(NC(=O)c3ccccc3Br)s2)CC1	none
CC(C)C(O)(C#CCN1CCCC1)c1ccccc1 (centres undefined)	none
Cc1ccc(C)n1-c1ccc(C(=O)N2CCOCC2)cc1	BoNT-A LC inh2 inconclusive, Autofluor counter 22385
CC1=C(C(=O)Nc2cc(C)ccc2C)C(c2cccs2)NC(=S)N1 (centres undefined)	Autofluor counter 21275
COc1nc(NCc2cccnc2)nc(NC2CCCCC2)n1	none
COc1ccc(-c2nc3ccc(C(=O)NCC(OC)OC)cc3nc2-c2ccc(OC)c(OC)c2)cc1OC	none
CCOC(=O)c1c(CN2CCCCC2C)oc2ccc(OC)cc12 (centres undefined)	Autofluor counter 22711
O=C(COc1ccc(S(=O)(=O)N2CCCCC2)cc1)N1CCCC1	none
O=C(Oc1ccc2c(c1)OCO2)c1cc2c(s1)CCC2	BoNT-F LC inh 54
CCOc1ccc(-c2nc3c(s2)CCc2onc(-c4ccc(OC)cc4)c2-3)cc1	none
NC(=O)NC(c1ccccc1)c1ccccc1F (centres undefined)	Autofluor counter 23015
Cc1ccccc1-n1c(SCC(=O)N2CCOCC2)nc(O)cc1=O	BoNT-A LC inh2 inconclusive, Autofluor counter 21580
Cc1ccc(S(=O)(=O)N(CC(=O)N2CCOCC2)C2CCCCC2)cc1	BoNT-A LC inh2 inconclusive, Autofluor counter 23611
Cc1cc(S(=O)(=O)NCC(c2ccc(F)cc2)N2CCN(C)CC2)ccc1F (centres undefined)	none (no result: BoNT-A LC inh2, Autofluor counter, Anthrax LF inh2, BoNT-F LC inh)
CCCN(CCC)C(=O)c1ccc2c(c1)OCO2	none
CC(C)C(=O)Nc1nnc(Cc2c[nH]c3ccccc23)s1	BoNT-F LC inh inconclusive
Cc1cccc(N(CC(=O)Nc2ccccc2F)S(C)(=O)=O)c1	none (no result: BoNT-A LC inh2, Autofluor counter, Anthrax LF inh2, BoNT-F LC inh)
COc1ccc(-c2ccc(CN3C(C(C)C)C(=O)N(Cc4cn(CCC5OCCO5)nn4)CCS3(=O)=O)cc2)cc1 (centres undefined)	none
CCOC(=O)/C=c1/s/c(=C/c2ccc3cc(OC)ccc3c2)c(=O)n1CC(=O)NCC1CCCO1 (centres undefined)	MazF activator 80
Cc1ccc(NC(=O)c2ccc(OC(=O)c3ccco3)cc2)cc1	none
O=C(NCCOc1nc(N2CCOCC2)nc(N2CCOCC2)n1)Nc1ccc(Cl)cc1	none
Cc1ccc(C(C)NC(=O)c2ccncc2)cc1C (centres undefined)	none
CCOc1ccc(-c2nnc(SCc3nc4ccccc4[nH]3)n2N)cc1	Autofluor counter 22829
Oc1ccc(N=Nc2n[nH]c(-c3ccccc3)n2)cc1	none

Screening data deposited in PubChem BioAssay by several laboratories.
